Reference: PubChem BioAssay
Activity calls are given as the source filed them.

Assays:
[1] = test system: PRMT1 (protein arginine N-methyltransferase 1); assay: small molecules binding arginine methyltransferase PRMT1 – biochemical, small-molecule microarray, 635 nm fluorescence, primary screen (AID 1088); conditions: higher = more signal;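 further: binding of Prmt1 protein to compounds spotted on small-molecule microarray slides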
[2] = growth effects on S. cerevisiae YJM789 – YJM789 clinical isolate, OD600, 24 h, basal, primary screen (AID 1089); conditions: higher = more signal, called active from +8 up or from −8 down;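 further: growth of clinical yeast isolate S. cerevisiae YJM 789 seeded 1000 cells per well; test concentration not given here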
[3] = S. pombe growth modifiers, basal conditions – strain 972, OD600, 24 h, no modulator, primary screen (AID 1090);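 further: basal condition with compound alone and no growth modifier present; test concentration not given here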; conditions: S. pombe 972 growth, higher = more signal, called active from +8 up or from −8 down
[4] = budding yeast growth modifiers under rapamycin – strain BY4716, OD600, 96 h, primary screen (AID 1091); further: test concentration not given here; conditions: S. cerevisiae BY4716 + rapamycin, higher = more signal, called active from +8 up or from −8 down
[5] = target: Torsin-1A-interacting protein 2 (Homo sapiens) (UniProt Q8NFQ8); assay: small molecules binding lysate-expressed LULL1 – cell lysate, human LULL1 lysate, 635/667 nm fluorescence, primary screen (AID 1092); conditions: small-molecule microarray, hLULL1 lysate binding, 635 nm fluorescence; higher = more signal;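 further: probe is lysate of COS7 cells overexpressing human LULL1; score merges per-feature 667 nm fluorescence with signal-to-noise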
Torsin-1A-interacting protein 2 (Homo sapiens), sequence (Q8NFQ8 whole entry, looked up): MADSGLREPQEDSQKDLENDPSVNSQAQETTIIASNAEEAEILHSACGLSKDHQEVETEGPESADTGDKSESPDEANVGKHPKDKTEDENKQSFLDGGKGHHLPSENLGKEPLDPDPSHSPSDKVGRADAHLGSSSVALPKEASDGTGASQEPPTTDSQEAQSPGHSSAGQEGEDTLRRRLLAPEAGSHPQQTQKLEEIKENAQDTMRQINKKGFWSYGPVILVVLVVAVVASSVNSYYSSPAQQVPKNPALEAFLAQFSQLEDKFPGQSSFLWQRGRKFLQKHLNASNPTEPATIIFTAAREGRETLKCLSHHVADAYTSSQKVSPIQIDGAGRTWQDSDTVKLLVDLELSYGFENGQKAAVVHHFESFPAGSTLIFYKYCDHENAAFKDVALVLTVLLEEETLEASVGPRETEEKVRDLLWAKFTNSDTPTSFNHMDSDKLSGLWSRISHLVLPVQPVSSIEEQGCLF

[6] = optical density change of DRC41 E. coli – strain DRC41, OD650, 24 h, E. coli filamentation project, primary screen (AID 1093);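 further: MC1000 strain lacking acrAB efflux and sulA so SOS filamentation is blocked; test concentration not given here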; conditions: E. coli DRC41 growth, higher = more signal, called active from +8 up or from −8 down
[7] = probe aLefty2 binding to arrayed compounds – biochemical, biotinylated probe, 635/667 nm fluorescence, primary screen (AID 1094); conditions: small-molecule microarray, higher = more signal;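 further: score merges spot fluorescence near 667 nm with spot signal-to-noise ratio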
[8] = test system: Noggin (protein binding on small-molecule microarray); assay: small molecules binding Noggin protein – biochemical, 635/667 nm fluorescence, primary screen (AID 1095); conditions: 635 nm fluorescence, higher = more signal;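 further: score merges 667 nm feature fluorescence with signal to noise over triplicate slides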
[9] = target: Neurogenic locus notch homolog protein 3 (Homo sapiens) (UniProt Q9UM47); assay: small molecules binding NOTCH3 protein – biochemical, 635/667 nm fluorescence, primary screen (AID 1096); conditions: small-molecule microarray, 635 nm fluorescence, higher = more signal
Neurogenic locus notch homolog protein 3 (Homo sapiens), sequence (Q9UM47 whole entry, looked up): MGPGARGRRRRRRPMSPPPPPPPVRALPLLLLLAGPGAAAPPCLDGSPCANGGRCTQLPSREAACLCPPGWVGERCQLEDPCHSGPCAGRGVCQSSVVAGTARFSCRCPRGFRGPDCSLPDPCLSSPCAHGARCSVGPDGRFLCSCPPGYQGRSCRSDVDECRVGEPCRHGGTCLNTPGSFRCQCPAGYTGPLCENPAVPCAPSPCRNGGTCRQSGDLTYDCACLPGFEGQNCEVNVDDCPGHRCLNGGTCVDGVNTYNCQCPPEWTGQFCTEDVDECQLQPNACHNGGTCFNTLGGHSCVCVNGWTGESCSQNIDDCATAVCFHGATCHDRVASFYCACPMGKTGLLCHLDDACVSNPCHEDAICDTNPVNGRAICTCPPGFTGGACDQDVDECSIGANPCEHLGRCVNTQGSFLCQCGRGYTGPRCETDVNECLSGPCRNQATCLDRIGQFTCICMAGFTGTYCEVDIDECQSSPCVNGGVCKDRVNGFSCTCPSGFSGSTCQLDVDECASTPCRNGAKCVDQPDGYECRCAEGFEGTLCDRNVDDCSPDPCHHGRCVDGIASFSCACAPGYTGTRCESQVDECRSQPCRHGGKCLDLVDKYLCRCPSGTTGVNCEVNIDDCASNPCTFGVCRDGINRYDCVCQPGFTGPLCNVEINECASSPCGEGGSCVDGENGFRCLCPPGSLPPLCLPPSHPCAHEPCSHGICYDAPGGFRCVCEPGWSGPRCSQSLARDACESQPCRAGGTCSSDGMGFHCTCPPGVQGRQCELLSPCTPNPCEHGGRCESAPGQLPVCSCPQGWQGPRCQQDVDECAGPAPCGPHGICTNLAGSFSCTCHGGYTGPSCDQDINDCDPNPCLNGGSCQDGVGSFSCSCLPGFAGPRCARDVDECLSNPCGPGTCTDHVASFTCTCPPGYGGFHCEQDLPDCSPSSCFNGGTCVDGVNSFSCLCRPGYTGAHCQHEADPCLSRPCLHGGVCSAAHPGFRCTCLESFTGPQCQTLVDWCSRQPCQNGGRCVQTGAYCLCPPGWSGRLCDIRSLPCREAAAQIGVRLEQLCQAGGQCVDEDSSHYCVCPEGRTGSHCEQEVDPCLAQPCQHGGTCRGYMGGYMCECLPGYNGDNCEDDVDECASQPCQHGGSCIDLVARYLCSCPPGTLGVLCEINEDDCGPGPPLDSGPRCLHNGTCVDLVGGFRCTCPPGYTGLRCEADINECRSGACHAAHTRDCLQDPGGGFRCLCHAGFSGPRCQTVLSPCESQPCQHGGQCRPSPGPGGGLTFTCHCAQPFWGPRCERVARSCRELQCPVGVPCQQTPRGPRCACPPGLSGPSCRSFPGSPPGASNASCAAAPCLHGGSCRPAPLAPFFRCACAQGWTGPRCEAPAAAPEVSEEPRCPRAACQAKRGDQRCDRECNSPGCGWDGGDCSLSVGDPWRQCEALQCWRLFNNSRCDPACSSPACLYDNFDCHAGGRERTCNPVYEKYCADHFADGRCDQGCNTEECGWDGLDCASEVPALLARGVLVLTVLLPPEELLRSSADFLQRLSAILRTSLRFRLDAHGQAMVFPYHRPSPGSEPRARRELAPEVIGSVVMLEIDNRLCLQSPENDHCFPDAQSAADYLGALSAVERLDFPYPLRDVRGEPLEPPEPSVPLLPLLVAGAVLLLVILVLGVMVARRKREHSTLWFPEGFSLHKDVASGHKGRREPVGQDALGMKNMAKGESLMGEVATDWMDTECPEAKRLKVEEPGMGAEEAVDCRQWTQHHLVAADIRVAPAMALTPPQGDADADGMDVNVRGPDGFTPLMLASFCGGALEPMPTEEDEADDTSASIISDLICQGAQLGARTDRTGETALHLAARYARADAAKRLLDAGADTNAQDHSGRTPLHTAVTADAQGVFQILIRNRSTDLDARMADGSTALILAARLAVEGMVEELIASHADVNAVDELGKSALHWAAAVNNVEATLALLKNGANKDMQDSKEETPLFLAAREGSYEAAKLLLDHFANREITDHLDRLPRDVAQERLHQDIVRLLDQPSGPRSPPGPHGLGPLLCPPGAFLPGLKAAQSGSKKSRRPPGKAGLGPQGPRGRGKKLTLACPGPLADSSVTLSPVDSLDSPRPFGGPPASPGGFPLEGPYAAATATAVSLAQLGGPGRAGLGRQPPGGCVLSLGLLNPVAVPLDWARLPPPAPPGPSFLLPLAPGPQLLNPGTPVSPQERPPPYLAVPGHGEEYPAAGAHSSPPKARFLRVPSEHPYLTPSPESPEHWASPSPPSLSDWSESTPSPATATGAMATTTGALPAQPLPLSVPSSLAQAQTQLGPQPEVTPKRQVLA

[10] = probe aEGFR binding to arrayed compounds – biochemical, biotinylated probe, 635/667 nm fluorescence, primary screen (AID 1097); conditions: small-molecule microarray, higher = more signal;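 further: probe is a biotinylated anti-EGFR antibody binding compounds printed on slides; score combines fluorescence near 667 nm and signal to noise of each spot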

| Structure (SMILES) | composite z-score [1] | z-score [2] | z-score [3] | z-score [4] | composite z-score [5] | z-score [6] | composite z-score [7] | composite z-score [8] | composite z-score [9] | composite z-score [10] |
| --- | --- | --- | --- | --- | --- | --- | --- | --- | --- | --- |
| CCOC(=O)C[C@H]1[C@H](OC(=O)c2ccc(-c3ccccc3)cc2)[C@@H](NC(=O)c2ccc3ccccc3c2)c2cc(OCCCO)ccc2N1C(=O)Cc1ccc(OC)cc1 | 0.265 | -1.32 (inactive) | 0.636 (inactive) | -0.115 (inactive) | 0.948 | 0.0672 (inactive) | -0.124 | -0.205 | -0.209 | -0.128 |
| COC(=O)C(CC#Cc1ccc2c(c1)[C@]1(C(=O)N2)[C@H](C(=O)NC[C@H](O)c2ccccc2)[C@H]2C(=O)O[C@H](c3ccccc3)[C@H](c3ccccc3)N2[C@@H]1c1ccc(OCCO)cc1)C(=O)OC | 1.54 | 2.7 (inactive) | 1.16 (inactive) | 3.93 (inactive) | 3.62 | -0.207 (inactive) | 0.14 | 1.87 | 1.05 | 0.345 |
| Cc1ccc([C@H]2[C@H](C(=O)O)[C@H](Sc3ccccc3)[C@@H](C(C)C)N2S(=O)(=O)c2ccc(C)cc2)cc1 | 1.03 | -0.611 (inactive) | -0.0319 (inactive) | -0.993 (inactive) | 3.03 | -1.69 (inactive) | 0.179 | 0.0176 | 1.13 | -0.0679 |
| COCCOC(=O)N1C(=O)[C@@]2(c3cc(C#CCC(C(=O)OC)C(=O)OC)ccc31)[C@H](c1ccccc1OCCO)N1[C@H](c3ccccc3)[C@H](c3ccccc3)OC(=O)[C@H]1[C@@H]2C(=O)N1CCc2cc(OC)c(OC)cc2C1 | 1.56 | 0.502 (inactive) | 0.979 (inactive) | 3.89 (inactive) | 2.42 | 1.92 (inactive) | -0.0373 | 1.64 | 0.729 | 0.0637 |
| CCCCC(CC)C(O)C1C=CC2C(=O)N(c3ccccc3)C(=O)C2N1Nc1ccccc1 (stereo not given) | 0.527 | 0.549 (inactive) | 0.645 (inactive) | 0.804 (inactive) | 2.94 | -1.54 (inactive) | 0.0319 | -0.0087 | 1.11 | 0.0276 |
| O=c1cccc(CCc2ccccc2)o1 | 1.08 | -0.951 (inactive) | -2.06 (inactive) | 0.102 (inactive) | 1.8 | -0.97 (inactive) | -0.117 | 0.491 | 0.621 | -0.171 |
| O=C(CCN1CCOCC1)c1cccc(O)c1 | 1.3 | -1.35 (inactive) | -5.52 (inactive) | -1.01 (inactive) | 0.571 | -2.03 (inactive) | 0.197 | 0.645 | 1.07 | 0.234 |
| COCCOC(=O)N1C(=O)[C@@]2(c3cc(C#CCNC(N)=O)ccc31)[C@H](C(=O)N1CCc3cc(OC)c(OC)cc3C1)[C@H]1C(=O)O[C@H](c3ccccc3)[C@H](c3ccccc3)N1[C@@H]2c1ccc(OCCO)cc1 | 1.08 | 0.854 (inactive) | 0.575 (inactive) | 4.41 (inactive) | 0.277 | 0.692 (inactive) | -0.0163 | 1.3 | 1.13 | -0.0734 |
| COCCOC(=O)N1C(=O)[C@@]2(c3cc(C#CCC(C(=O)OC)C(=O)OC)ccc31)[C@H](C(=O)N1CCN(c3ncccn3)CC1)[C@H]1C(=O)O[C@H](c3ccccc3)[C@H](c3ccccc3)N1[C@@H]2c1ccc(OCCO)cc1 | 1.55 | -0.485 (inactive) | 0.196 (inactive) | 5.21 (inactive) | 2.26 | 1.36 (inactive) | -0.184 | 0.668 | 0.946 | -0.141 |
| C=CC(=C)C1=CCO[C@@H]1[C@H]1CCCN1S(=O)(=O)c1ccccc1[N+](=O)[O-] | 0.921 | -0.358 (inactive) | 0.131 (inactive) | -0.184 (inactive) | 0.86 | 0.301 (inactive) | -0.0416 | 0.35 | 1.11 | -0.115 |
| COCCOC(=O)N1C(=O)[C@@]2(c3ccccc31)[C@H](c1ccc(O)cc1)N1[C@H](c3ccccc3)[C@H](c3ccccc3)OC(=O)[C@H]1[C@@H]2C(=O)N1CCc2cc(OC)c(OC)cc2C1 | 1.54 | -1.36 (inactive) | 0.201 (inactive) | 1.3 (inactive) | 1.17 | -0.121 (inactive) | 0.0191 | 1.04 | 1.06 | 0.101 |
| Cc1c(NC(=O)CC#N)c(=O)n(-c2ccccc2)n1C | 0.175 | -1.36 (inactive) | -0.263 (inactive) | -0.722 (inactive) | 1.16 | -0.325 (inactive) | -0.225 | 0.407 | 0.66 | -0.0856 |
| COc1ccc(C#Cc2ccc3c(c2)[C@]2(C(=O)N3)[C@H](c3ccc(O)cc3)N3[C@H](c4ccccc4)[C@H](c4ccccc4)OC(=O)[C@H]3[C@@H]2C(=O)NC[C@H](O)c2ccccc2)cc1 | 0.958 | 2.29 (inactive) | 0.241 (inactive) | 1.75 (inactive) | 2.17 | 0.864 (inactive) | -0.0778 | 0.897 | 1.01 | 0.0221 |
| O=C(CS)NCCCCCCNC(=O)[C@@H]1C[C@@H]2C(=O)N3CCC[C@H]3C(=O)N2[C@@H]1c1ccc(O)cc1 | 1.14 | 0.883 (inactive) | 0.626 (inactive) | 1.07 (inactive) | 2.54 | 0.0508 (inactive) | -0.0903 | -0.221 | 0.165 | -0.118 |
| C=CCNC(=O)[C@@H]1[C@H]2C(=O)O[C@H](c3ccccc3)[C@H](c3ccccc3)N2[C@H](c2ccc(OCCO)cc2)[C@@]12C(=O)Nc1ccccc12 | 1.55 | -1.2 (inactive) | 0.406 (inactive) | 2.21 (inactive) | 2.46 | 0.462 (inactive) | -0.175 | 1.28 | 1.09 | -0.197 |
| COc1ccc(CCN2C(=O)[C@@]3(Cc4ccccc42)c2ccccc2C(=O)N(Cc2ccccc2Cl)[C@H]3c2ccc(CO)cc2)cc1 | 1.34 | -0.411 (inactive) | -1.51 (inactive) | -1.24 (inactive) | 0.494 | 0.169 (inactive) | -0.126 | -1.05 | -0.981 | -0.169 |
| C=C[C@@H](COC(C)=O)N(Cc1ccc([N+](=O)[O-])cc1)S(=O)(=O)c1ccc(Br)cc1 | 0.876 | -0.0928 (inactive) | -1.26 (inactive) | 3.93 (inactive) | 1.25 | 2.1 (inactive) | 0.157 | -0.0608 | 0.733 | 0.158 |
| [N-]=[N+]=Nc1ccccc1[C@@H]1OC(c2ccc(OCCCO)cc2)=N[C@]1(CCS(=O)(=O)c1ccccc1)C(=O)N1CCOCC1 | 1.55 | 1.32 (inactive) | 1.91 (inactive) | 1.72 (inactive) | 3.59 | 0.376 (inactive) | 0.515 | 0.417 | 1.06 | 0.65 |
| C=CCOC(=O)[C@H]1[C@@H]2C(=O)O[C@@H](c3ccccc3)[C@@H](c3ccccc3)N2[C@@H](c2ccc(OCCOC(=O)[C@@H]3C[C@@H]4C(=O)NCC(=O)N4[C@@H]3c3ccc(O)cc3)cc2)[C@]12C(=O)Nc1ccccc12 | 1.56 | -4.85 (inactive) | -0.234 (inactive) | 1.47 (inactive) | 2.35 | 2.36 (inactive) | -0.153 | 1.81 | 1.12 | -0.0828 |
| COC(=O)[C@@]1(Cc2ccc(OC)cc2)[C@H]2c3cc(C(=O)N4CCCC4)n(Cc4cc(F)cc5c4OCOC5)c3C[C@H]2CN1C(=O)c1ccccc1 | -0.829 | -0.0795 (inactive) | -0.87 (inactive) | 0 (inactive) | 3.27 | -1.28 (inactive) | 0.499 | -0.307 | 0.77 | 0.241 |
| COCCOC(=O)N1C(=O)[C@@]2(c3cc(C#CC4=CCCCC4)ccc31)[C@H](C(=O)NC[C@H](O)c1ccccc1)[C@H]1C(=O)O[C@H](c3ccccc3)[C@H](c3ccccc3)N1[C@@H]2c1ccc(O)cc1 | 1.54 | 1 (inactive) | 0.0198 (inactive) | 1.83 (inactive) | 2.08 | 2.13 (inactive) | 0.0723 | 0.829 | 1.06 | 0.0937 |
| CCOC(=O)C[C@H]1[C@H](OC(=O)c2ccccc2-c2ccccc2)[C@@H](NC(=O)Cc2ccc(OC)cc2)c2cc(OCCCO)ccc2N1C(=O)c1ccccc1 | -0.617 | 0.82 (inactive) | 0.266 (inactive) | 1.36 (inactive) | 1.33 | -1.08 (inactive) | -0.218 | -0.337 | -0.231 | -0.115 |
| Cc1cc(C)c(C(O)C2C=CC3C(=O)N(C)C(=O)C3N2Nc2ccccc2)c(C)c1 (stereo not given) | 0.378 | -0.304 (inactive) | 0.569 (inactive) | -0.448 (inactive) | 2.41 | -1.32 (inactive) | 1.24 | 0.0355 | 0.533 | 0.907 |
| CC(C)N1C(=O)C[C@@](C(=O)NCc2ccccc2)(c2ccc([N+](=O)[O-])cc2)[C@H]1c1ccc(CO)cc1 | 1.01 | 0.296 (inactive) | -0.203 (inactive) | -0.881 (inactive) | 3.48 | 0.796 (inactive) | 0.16 | -0.112 | 0.199 | -0.167 |
| N#Cc1ccc(NN2C(C(O)c3cccs3)C=CC3C(=O)N(c4ccccc4)C(=O)C32)cc1 (stereo not given) | 0.843 | -1.34 (inactive) | 1.73 (inactive) | 2.72 (inactive) | 3.35 | -0.445 (inactive) | -0.0768 | -0.187 | 0.708 | -0.0357 |
| O=C1C2C=CC(C(O)c3ccc(B(O)O)cc3)N(Nc3ccccc3)C2C(=O)N1c1ccccc1 (stereo not given) | -0.592 | 0.428 (inactive) | -4.7 (inactive) | 0.642 (inactive) | 0.935 | -1.2 (inactive) | 0.229 | -1.11 | -0.085 | -0.041 |
| C[N+](C)(C)CCCCCCNC(=O)[C@H]1C[C@H]2C(=O)N3CCC[C@H]3C(=O)N2[C@H]1c1ccc(O)cc1 | 1.54 | -0.842 (inactive) | -0.153 (inactive) | -0.185 (inactive) | 2.96 | 0.89 (inactive) | 0.0087 | 0.785 | 0.6 | -0.36 |
| CN(C)C(=O)[C@@]1(CCC(=O)OC(C)(C)C)N=C(c2ccc(OCCCO)cc2)O[C@H]1c1ccccc1 | 1.41 | -0.365 (inactive) | -0.0946 (inactive) | -0.213 (inactive) | 3.55 | -0.444 (inactive) | 0.346 | 0.94 | 0.0453 | 0.0197 |
